Assay outcomes from PubChem.
DT40 TDP1 CPT = growth inhibition of DT40 Tdp1-/-;hTDP1 cells with camptothecin (screen for TDP1 inhibitors) | chicken DT40 Tdp1-/-;hTDP1 cells + 20 nM CPT, ATP luminescence, 48 h | Potency, µM (series often up to 46.2 µM), for the others: at the top dose activity change, negative = growth inhibition, hits mostly inhibitors | 12% of 420,000 active; note: potency is the fitted concentration of half-maximal effect; nearly all actives have a fitted effect of over 55% in size
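Chicken DT40 Tdp1-/- cells complemented with human TDP1, 400 cells/well, exposed to compounds plus 20 nM camptothecin for at least 48 h at 37 C; viability read as ATP content by CellTiter-Glo luminescence.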
RORg inh = inhibitors of mouse ROR gamma transcriptional activity. 5.4% of 310,000 active. Drosophila S2 Gal4-RORgamma UAS-luciferase reporter, 20 h. Potency, µM (highest dose often 53.6 µM), without a hit: at the top dose activity change, negative = inhibition, usual class: inhibitors. P51450; note: potency is the fitted concentration of half-maximal effect; nearly all actives have a fitted effect of over 60% in size
Target sequence (P51450 whole entry, looked up, the tested form may be a part): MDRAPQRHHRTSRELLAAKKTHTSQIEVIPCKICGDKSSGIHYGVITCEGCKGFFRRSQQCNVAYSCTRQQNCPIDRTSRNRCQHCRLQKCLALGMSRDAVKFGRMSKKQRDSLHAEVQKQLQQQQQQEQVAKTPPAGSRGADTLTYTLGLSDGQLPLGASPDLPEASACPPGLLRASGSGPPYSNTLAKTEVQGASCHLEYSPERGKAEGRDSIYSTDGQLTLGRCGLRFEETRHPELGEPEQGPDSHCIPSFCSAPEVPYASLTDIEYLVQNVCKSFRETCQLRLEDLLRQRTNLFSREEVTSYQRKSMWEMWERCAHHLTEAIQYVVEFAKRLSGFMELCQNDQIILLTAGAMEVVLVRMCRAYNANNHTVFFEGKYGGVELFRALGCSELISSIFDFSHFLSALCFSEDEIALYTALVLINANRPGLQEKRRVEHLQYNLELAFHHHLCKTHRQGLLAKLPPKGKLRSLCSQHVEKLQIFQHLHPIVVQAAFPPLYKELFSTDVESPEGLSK
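Schneider cells (Drosophila), stable Gal4 DBD–ROR gamma + UAS-luc; 1 hr cmpd preincubation; Cu2+ induction 700 uM final; 20 hr ambient; luminescence.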
ELG1 DNA repair = ELG1-dependent DNA repair inhibition; Potency, µM (series often up to 46.1 µM), inactives show top-dose activity change, negative = inhibition, usual class: inhibitors; AID 504467; HEK293T ELG1-luciferase reporter, luminescence, 16 h; DNA damage induced by 5-fluorouridine; 2.3% of 330,000 active; note: potency is the fitted concentration of half-maximal effect; nearly all actives have a fitted effect of over 55% in size
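In this reporter screen, reduction of luminescence relative to DMSO vehicle indicated activity. Compounds and 5-fluorouridine were added together to 2,000 cells per well, incubated for 16 hr at 37 °C, then developed with ONE-Glo.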
DT40 TDP1 no CPT = qHTS for Inhibitors of human tyrosyl-DNA phosphodiesterase 1 (TDP1): qHTS in cells in absence of CPT; DT40 Tdp1-/- hTDP1 cells, no CPT, ATP luminescence, 48 h; Potency, µM (titrated, usually from 46.2 µM), inactives show top-dose activity change, negative = growth inhibition, hits mostly inhibitors; 15% of 420,000 active; AID 686978, 2013; note: potency is the fitted concentration of half-maximal effect; nearly all actives have a fitted effect of over 55% in size
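Seeded 400 DT40-hTDP1 cells/well (vehicle DMSO, no 20 nM CPT); pinned compounds; ≥48 hr at 37 °C; CellTiter-Glo luminescence as viability measure.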
IL-1B inflam inh = blocks inflammasome-driven IL-1 beta release | THP-1 LPS/ATP IL-1B secretion, AlphaLISA, 16 h; active compounds read low | activity change, % at 57.5 µM | 4.7% of 360,000 active | AID 743279; in the data active = activity change below about -50%; inconclusive = mostly about -30% to -49%
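Secreted IL-1B measured by AlphaLISA bead assay after 16 h compound exposure of THP-1 cells; compounds (final up to 57.5 uM) added 1 h before LPS (250 ng/mL) and ATP (1.25 mM) stimulation; lower signal means less secretion.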
Gal4-VP16 FLuc = Gal4-VP16 reporter inhibition counter-screen; Drosophila S2 Gal4-VP16 UAS-luciferase, luminescence, 20 h; Potency, µM (top dose mostly 53.6 µM), without a hit: at the highest dose activity, negative = inhibition, most hits filed as inhibitors; AID 2546; 3.5% of 310,000 active;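 note: Gal4-VP16 expression switched on by copper sulfate through the metallothionein promoter; potency is the fitted concentration of half-maximal effect; nearly all actives have a fitted effect of over 50% in size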
Starred values were filed as active, the others as inactive; i = inactive; ? = inconclusive; / = no result given; ! = not confirmed by another sample; [ ] = dose if it differs, or a comment. A selection: hits, their analogues and other compounds. The true share with any hit is near 21%. Unless noted, calls come from the whole dose curve; as a rule, active = well fitted curve in the direction sought with a large enough effect; inconclusive = small, poorly fitted or top-dose-only effect, or another doubt; inactive = no such curve, though single readings can be large; an effect the other way counts as inactive or inconclusive. % is set by controls: 0 for no effect and ±100 for the full control effect.

SMILES	DT40 TDP1 CPT	RORg inh	ELG1 DNA repair	DT40 TDP1 no CPT	IL-1B inflam inh	Gal4-VP16 FLuc
CC(=O)CC(c1ccccc1)c1c(O)c2ccc(O)cc2oc1=O (stereo unspecified)	/	-12%	/	/	/	-7%
CCC(=NC1CC1)c1c(O)n(C2CCCCC2)c(=O)[nH]c1=O	-24%	26%	10%	?	27	27%
O=C(/C=C/c1ccc2c(c1)OCO2)c1c(O)n(CCc2ccccc2)c(=O)[nH]c1=O	?	5%	?	?	-5	1%
CCOP(=O)(OCC)C(Nc1cccc([N+](=O)[O-])c1)c1ccc(OC)cc1 (stereo unspecified)	?	11%	?	13µM*	-13	-6%
C=CCn1c(O)c(/C=C2/C=CC=N2)c(=O)[nH]c1=O	?	-36%	?	?	15	3%
CCOC(=O)c1ncn2c1CN(C)C(=O)c1cc(F)ccc1-2	?	?	4%	-19%	-53*	-3%
Clc1ccccc1C1=NCc2nncn2-c2sc(Br)cc21	7%	/	/	-9%	12	/
O=c1cc(CN2CC=C(c3ccccc3)CC2)c2c(ccc3ccccc32)o1	?	5.6µM*	12%	21µM*	26	-6%
O=C1/C(=C/c2ccc(N(CCCl)CCCl)cc2)Cc2ccccc21	4.5µM*	/	/	7.9µM*	/	/
COc1ccc(-n2c(O)c(C(C)=NCCCn3ccnc3)c(=O)[nH]c2=O)cc1	-26%	14%	-12%	-23%	-26	-7%
O=C(Cn1cnc2sc3c(c2c1=O)CCCC3)NCCC(=O)N1CCC2(CC1)OCCO2	3%	8%	-1%	0%	-5	-2%
COc1ccc2[nH]cc(CCN=C(N)N)c2c1	10%	16%	-8%	-9%	1	-2%
O=C(Nc1cccc(F)c1)N1CC2(CCNCC2)C1	8.2µM*	-3%	/	8.2µM*	/	7%
Cn1c(=O)c2c(nc(SCc3ccccc3)n2Cc2ccc(Cl)cc2)n(C)c1=O	?	?	?	?	?	-5%
Cn1cccc1/C=C1\C(=O)NC(=O)N(Cc2ccccc2Cl)C1=O	5.8µM*	-21%	?	4.6µM*	27	25%
C[N+](C)(N)CCOC(=O)C(O)(c1ccccc1)C1CCCCC1 (stereo unspecified)	-1%	/	/	-3%	-13	/
Cc1cc(C)n(-c2ccc(NN=C(C#N)C#N)cc2)n1	10µM*	?	0%	7.3µM*	-13	10µM*
Oc1ccc2c3c1O[C@H]1[C@H](O)CC[C@@]4(O)[C@@H](C2)N(CC2CC2)CC[C@]314	/	20%	/	/	/	-4%
CNCC/C=C/c1cccnc1	-13%	/	/	-5%	/	/
Cn1c(O)c(C(=Nc2ccccc2)SCc2ccccc2Cl)c(=O)n(C)c1=O	5.8µM*	?	?	8.2µM*	?	-5%
CCCOP(=O)(OCCC)C(NC(=O)c1cc(OC)c(OC)c(OC)c1)c1ccccc1 (stereo unspecified)	-24%	-18%	?	?	0	2%
O=c1cccc2n1CC1CC2CN2CCCCC12 (stereo unspecified)	4%	-8%	/	16%	/	-8%
COc1ccc(S(=O)(=O)N2CCN(C(=O)c3ccc(COc4ccccc4)o3)CC2)cc1	?	/	/	?	-14	/
COC(=O)C1=C(c2cccc(Cl)c2)C[C@@H]2CC[C@H]1N2C(=O)NCC1CC1	16µM*	/	13%	?	22	/
O=C(Nc1ccc(Br)cc1)c1cccc(S(=O)(=O)N2CCc3ccccc32)c1	23µM*	/	/	16µM*	/	/
SMILES	DT40 TDP1 CPT	RORg inh	ELG1 DNA repair	DT40 TDP1 no CPT	IL-1B inflam inh	Gal4-VP16 FLuc
COc1ccc(-c2nc(SCC(=O)NC(C)CCc3ccccc3)n[nH]2)cc1 (stereo unspecified)	12µM*	/	/	12µM*	/	/
Cc1ccsc1C(=O)C1CCCN(Cc2ccc(-n3cccn3)cc2)C1 (stereo unspecified)	21µM*	33%	-5%	15µM*	-16	0%
COc1cc(CN2C(=O)NC(=O)C3(Cc4cc(C)ccc4N(C)C3)C2=O)cc(OC)c1 (stereo unspecified)	?	6%	0%	0.01µM*	37	-2%
C=CCn1c(O)c(C(C)=Nc2ccc(N(C)C)cc2)c(=O)[nH]c1=O	?	8%	-2%	?	4	-2%
CCOC(=O)c1c(N)n(Cc2ccco2)c2nc3ccccc3nc12	?	26%	?	?	9	-7%
CCBr	/	-7%	/	/	/	-1%
CCOC(=O)c1cc(CC)sc1/N=C/c1c(O)[nH]c(=S)[nH]c1=O	-13%	18µM*	-1%	-29%	-12	?
COc1ccc(NC(=O)CCc2nc(C3=CCN(Cc4cccc(Cl)c4)CC3)no2)cc1OC	16µM*	/	/	12µM*	/	/
Cc1cc(C)cc(N2C(=O)NC(=O)/C(=C\c3cccn3-c3ccccc3)C2=O)c1	?	-14%[10 µM]	-8%	?	-99*	?
CCCCC1(CCCC)C(=O)NC(=Nc2cccc(C)c2)NC1=O	16µM*	-3%	15%	18µM*	-56*	-8%
C[C@]12CCC3C(CC[C@]4(O)C[C@@H](O)CC[C@]34C=O)[C@@]1(O)CC[C@@H]2C1=CC(=O)OC1 (stereo partly specified)	9.4µM*	-5%	/	6µM*	/	-3%
CC[C@@H](O)C[C@H]1CCC[C@@]2(C[C@@H]3OC(=O)/C=C/[C@@](C)(O)[C@@H](O)[C@H](C)[C@@H](O)[C@H](OC4CCC(N(C)C)C(C)O4)[C@@H](O)[C@](C)(O)CCCCC/C=C/[C@@H]4CC(C)(C)O[C@@]4(O)C[C@H](O2)[C@H]3C)O1 (stereo partly specified)	0.016µM*	/	/	0.15µM*	-56*	/
CCc1ccc(C2C(C(=O)Nc3ccccc3OC)=C(C)Nc3nc(SCc4ccccc4)nn32)cc1 (stereo unspecified)	4.1µM*	/	/	3.7µM*	/	/
COCCN1C(=NCCCOC(C)C)N[C@@H](c2ccccc2)C(C(=O)OC)=C1C	?	-26%	-7%	?	20	-9%
CC(NC(=O)N1CC1(C)C)c1ccccc1 (stereo unspecified)	2%	/	/	-19%	-3	/
COc1ccc(C(=O)OCC2CN2c2cccc([N+](=O)[O-])c2)cc1 (stereo unspecified)	?	/	/	-25%	25	/
CCOc1cc2c(cc1OCC)-n1cccc1C(c1ccccc1F)NC2 (stereo unspecified)	?	-8%	-13%	18µM*	?	2%
